Results as given in PubChem BioAssay (Tox21).
Inconclusive results are not listed. Where a call stands in place of a potency, no number is given. Unmarked numbers belong to inactive results. Active and inactive are the calls of the source. Calls come from the whole dose curve; as a rule, active = well fitted cell-killing curve with a large enough effect in the repeat runs; inconclusive = weak or mixed curves, or effect the other way; inactive = flat fitted curve, though single readings scatter.

Assay: qHTS RealTime-Glo MT Cell Viability Assay in HEK293 cells - 8 hour (AID 1224887); note: nearly all actives have a fitted effect of over 50% in size; for activity change, negative = cytotoxicity: top concentration of the series differs between compounds
Settings: RealTime-Glo luminescence; series mostly up to 76.8 µM
Description: U.S. Tox21 Program National Center for Advancing Translational Sciences [NCATS] NIH Chemical Genomics Center [NCGC] U.S. Environmental Protection Agency [EPA] National Institutes of Environmental Health Sciences [NIEHS] National Toxicology Program [NTP] U.S. Food and Drug Administration [FDA] Tox21 Assay Overview: Measure of cell viability is critical in the cell-base assay. Analysis of cell viability is necessary for the characterization of cell responses to cytotoxic drugs and environmental stress. A RealTime-Glo MT Cell Viability Assay to monitor cell viability in real time of continues cell culture during 40 hours of compound treatment was used to screen Tox21 10K library compounds in Hek293 cells. The RealTime-Glo MT Cell Viability Assay is a nonlytic, homogeneous, bioluminescent method to measure cell viability in real time using a simple, plate-based method. The assay involves adding NanoLuc luciferase and a cell-permeant prosubstrate to cells in culture. Viable cells reduce the proprietary prosubstrate to generate a substrate for NanoLuc luciferase. This substrate diffuses from cells into the surrounding culture medium, where it is rapidly used by the NanoLuc Enzyme to produce a luminescent signal. The signal correlates with the number of viable cells, making the assay well suited for cytotoxicity studies.
Tox21 Assay Protocol Summary: The mixture of Hek293 cell suspension and reagents were dispensed at 600cells/6 ul/well in 1536-well tissue culture treated black solid bottom plates using a Multidrop dispenser. After the assay plates were incubated at a 37 C/5% CO2 incubator for 5 hours, 23 nL of compounds dissolved in DMSO, positive and negative controls was transferred to the assay plate by a pintool work station. The plates were incubated at 37 C for 40 hours. The luminescence intensity were measured at 0h, 8h, 16h, 24h, 32h and 40h time points using ViewLux plate reader during compound treatment.
Potency is the fitted concentration of half-maximal effect.

Structure (SMILES)	Potency	activity change, negative = cytotoxicity
CC(=O)OCC(C)OC(C)=O (stereo not given)	inactive	
CC(C)(C)C(=O)OCOC(=O)C1N2C(=O)CC2S(=O)(=O)C1(C)C (stereo not given)	inactive	
O=C(O)c1cc(O)c2c(c1)C(=O)c1cccc(O)c1C2=O	inactive	
c1ccc(CSCc2ccccc2)cc1	inactive	
C[C@@H]1C[C@H]2[C@@H]3CCC4=CC(=O)C=C[C@]4(C)[C@@]3(Cl)[C@@H](O)C[C@]2(C)[C@@]1(OC(=O)c1ccco1)C(=O)CCl	inactive	
Oc1ccc2cc(SSc3ccc4cc(O)ccc4c3)ccc2c1	39 µM (active)	
O=c1[nH]cnc2nc[nH]c12	inactive	
Cc1ccc2oc(CN(Cc3ccccc3)C(=O)Nc3c(F)cc(F)cc3F)c(-c3ccc(Cl)cc3)c2c1	inactive	
Cc1cc(=O)oc2cc(N(C)C)ccc12	inactive	
CCOc1nc2cccc(C(=O)OC(C)OC(=O)OC3CCCCC3)c2n1Cc1ccc(-c2ccccc2-c2nn[nH]n2)cc1 (stereo not given)	8.7 µM (active)	
COc1ccc(-c2ccc3cc(C(=O)O)ccc3c2)cc1C12CC3CC(CC(C3)C1)C2	inactive	
O=C(NO)C1(NS(=O)(=O)c2ccc(Oc3ccc(F)cc3)cc2)CCOCC1	inactive	
O=S1(=O)CC(Cl)(Cl)C(Cl)(Cl)C1	12.3 µM (active)	
O=C(Nc1cccc(Cl)c1)OCC#CCCl	43.6 µM (active)	
C=C(C)C(=O)OCC(O)COc1ccc(C(C)(C)c2ccc(OCC(O)COC(=O)C(=C)C)cc2)cc1 (stereo not given)	11 µM (active)	
CSc1cnc(C)cn1	inactive	
CN(C)c1ccc(SC#N)cc1	inactive	
CCC(CN)=C(c1ccccc1)c1ccccc1	inactive	
CCCCCCCCCCCCCCCC(=O)OC[C@H](O)[C@H]1OC(=O)C(O)=C1O	inactive	
O=C(OC[C@H]1O[C@@H](OC(=O)c2cc(O)c(O)c(OC(=O)c3cc(O)c(O)c(O)c3)c2)[C@H](OC(=O)c2cc(O)c(O)c(OC(=O)c3cc(O)c(O)c(O)c3)c2)[C@@H](OC(=O)c2cc(O)c(O)c(OC(=O)c3cc(O)c(O)c(O)c3)c2)[C@@H]1OC(=O)c1cc(O)c(O)c(OC(=O)c2cc(O)c(O)c(O)c2)c1)c1cc(O)c(O)c(OC(=O)c2cc(O)c(O)c(O)c2)c1		-15.8% [at 15.8 µM]

Structure (SMILES)	Potency	activity change, negative = cytotoxicity
Cc1c(C)c2c(c(C)c1OC(=O)CCC(=O)O)CC[C@@](C)(CCC[C@H](C)CCC[C@H](C)CCCC(C)C)O2	inactive	
CCCCCCCCNC(C)C(O)c1ccc(SC(C)C)cc1 (stereo not given)	10.7 µM (active)	
CCCCCCCCOc1ccccc1C(=O)Nc1ccc(C(=O)OCC[N+](C)(CC)CC)cc1	inactive	
[Cl][Bi]([Cl])([c]1ccccc1)([c]1ccccc1)[c]1ccccc1	21.7 µM (active)	
CC[C@H](c1ccc(O)cc1)[C@@H](CC)c1ccc(O)cc1	inactive	
CC(C)CCCCCCCCCCCCCCC(=O)O	inactive	
CCCCCCCCCCCC(=O)NCCCN(C)C	49 µM (active)	
OCCN1CCN(CC/C=C2/c3ccccc3Sc3ccc(C(F)(F)F)cc32)CC1	21.3 µM (active)	
CNc1ccc(O)cc1	15.5 µM (active)	
Cc1ccc(O)c(C(C)(C)C)c1	inactive	
Cc1cccc(N(C)C(=S)Oc2ccc3c(c2)C2CCC3C2)c1 (stereo not given)	inactive	
COc1c(C)c2c(c(O)c1C/C=C(\C)CCC(=O)O)C(=O)OC2	inactive	
Cc1onc(-c2c(Cl)cccc2Cl)c1C(=O)N[C@@H]1C(=O)N2[C@@H]1SC(C)(C)[C@@H]2C(=O)O	inactive	
CC(C)OC(=O)c1cc2c(OCC(O)CNC(C)(C)C)cccc2[nH]1 (stereo not given)	9.52 µM (active)	
COC(=O)C1=C(C)NC(C)=C(C(=O)OCC(C)C)C1c1ccccc1[N+](=O)[O-] (stereo not given)	21.9 µM (active)	
Cc1cc(O)c2ccccc2c1O	5.35 µM (active)	
Cc1cccc(CN2CCN(C(c3ccccc3)c3ccc(Cl)cc3)CC2)c1 (stereo not given)	inactive	
CCCCCCCC(=O)[O-].CCCCCCCC(=O)[O-].[Zn+2]	inactive	
O=c1c(-c2ccccc2)c1-c1ccccc1	16.9 µM (active)	
O=C(OCC(COC(=O)c1ccccc1)(COC(=O)c1ccccc1)COC(=O)c1ccccc1)c1ccccc1	24.5 µM (active)	
